{
  "source": "ChEMBL document CHEMBL1201862",
  "about": "“PubChem BioAssay data set” (2004)",
  "note": "Out of some 400,000 compounds screened, about 2,100 (0.53%) were called active. Another 14% or so got no clear call; they are omitted. How the calls were made is not given here. What follows is part of a selection rich in actives, with near analogues and random picks from the rest.",
  "data": [
    {"target": "Ataxin-2 (Homo sapiens) (UniProt Q99700)", "sequence (Q99700 whole entry)": "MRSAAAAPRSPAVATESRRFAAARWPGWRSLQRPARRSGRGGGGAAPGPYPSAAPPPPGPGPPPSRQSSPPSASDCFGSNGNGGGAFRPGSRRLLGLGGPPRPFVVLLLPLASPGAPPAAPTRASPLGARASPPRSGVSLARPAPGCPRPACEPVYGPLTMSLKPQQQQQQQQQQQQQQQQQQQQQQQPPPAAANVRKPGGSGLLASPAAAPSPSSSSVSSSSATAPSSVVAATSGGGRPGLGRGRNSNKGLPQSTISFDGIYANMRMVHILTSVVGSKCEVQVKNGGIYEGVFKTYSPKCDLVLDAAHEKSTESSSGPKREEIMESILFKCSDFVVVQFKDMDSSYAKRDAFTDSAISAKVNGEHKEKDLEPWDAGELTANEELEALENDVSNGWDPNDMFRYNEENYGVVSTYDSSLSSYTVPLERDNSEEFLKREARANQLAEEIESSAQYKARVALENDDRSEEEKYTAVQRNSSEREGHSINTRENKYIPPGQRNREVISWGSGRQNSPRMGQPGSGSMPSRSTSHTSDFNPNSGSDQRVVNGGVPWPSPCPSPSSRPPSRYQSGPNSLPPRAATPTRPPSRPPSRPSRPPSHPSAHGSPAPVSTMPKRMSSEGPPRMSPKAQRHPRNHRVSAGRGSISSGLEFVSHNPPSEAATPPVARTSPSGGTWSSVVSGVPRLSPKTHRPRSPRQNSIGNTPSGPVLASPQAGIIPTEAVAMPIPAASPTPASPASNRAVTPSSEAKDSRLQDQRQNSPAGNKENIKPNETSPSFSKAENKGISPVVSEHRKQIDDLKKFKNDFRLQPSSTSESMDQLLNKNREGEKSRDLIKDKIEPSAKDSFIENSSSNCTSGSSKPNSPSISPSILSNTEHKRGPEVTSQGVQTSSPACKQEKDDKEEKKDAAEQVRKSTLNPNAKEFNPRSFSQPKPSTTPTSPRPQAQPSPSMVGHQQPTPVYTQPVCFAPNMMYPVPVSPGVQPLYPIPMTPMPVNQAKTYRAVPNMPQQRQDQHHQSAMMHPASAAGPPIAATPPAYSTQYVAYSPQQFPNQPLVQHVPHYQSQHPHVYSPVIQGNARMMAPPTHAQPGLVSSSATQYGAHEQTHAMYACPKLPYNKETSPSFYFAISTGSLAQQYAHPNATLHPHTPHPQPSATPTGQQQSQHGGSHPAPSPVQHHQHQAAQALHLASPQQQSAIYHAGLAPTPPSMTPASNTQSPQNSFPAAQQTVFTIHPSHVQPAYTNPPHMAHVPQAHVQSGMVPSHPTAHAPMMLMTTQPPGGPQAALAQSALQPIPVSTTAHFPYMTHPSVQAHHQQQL", "experiment": "qHTS for Inhibitors of ATXN expression.", "format": "functional", "values": [
      {"smiles": "CC1(Cc2cc(Cl)ccc2C(F)(F)F)C(=O)Nc2ccc(-c3ccc(F)c(Cl)c3)cc21", "note": "(configuration not stated)", "Potency": "28.2 µM (active)"},
      {"smiles": "O=C(CC(=O)N/N=C/c1c(F)cccc1Cl)NCCc1ccccc1", "Potency": "inactive"},
      {"smiles": "CC1CCN(c2ccc3c(c2)S(=O)(=O)c2cccc(C(=O)O)c2C3=O)CC1", "Potency": "inactive"},
      {"smiles": "COc1cc(C2Nc3ccc4ccccc4c3C3=C2C(=O)CC(C)(C)C3)ccc1OCC(=O)O", "note": "(configuration not stated)", "Potency": "inactive"},
      {"smiles": "C1=C(c2ccccc2)Nc2ncnn2C1c1ccccc1", "note": "(configuration not stated)", "Potency": "inactive"},
      {"smiles": "C=CCCCCCCCCC(=O)NNC1CC(=O)N(c2ccccc2)C1=O", "note": "(configuration not stated)", "Potency": "inactive"},
      {"smiles": "C=CCOc1c(Br)cc(C2C3=C(CCCC3=O)N(C)C3=C2C(=O)CCC3)cc1OCC", "Potency": "inactive"},
      {"smiles": "CCOC(=O)c1c(NC(=O)c2ccc(S(=O)(=O)N3CCCC(C)C3)cc2)sc2c1CCN(C(C)C)C2", "note": "(configuration not stated)", "Potency": "inactive"},
      {"smiles": "O=C(Nc1cccc2c1C(=O)NC2=O)c1ccccc1[N+](=O)[O-]", "Potency": "inactive"},
      {"smiles": "CCCCNc1c(N)n(CCC)c(=O)[nH]c1=O", "Potency": "inactive"},
      {"smiles": "COC(=O)C1=CN(Cc2ccc(OC)c(OC)c2)C=C(C(=O)OC)C1c1cccs1", "Potency": "inactive"},
      {"smiles": "Cc1ccnc(NC(=O)c2cc3c(=O)oc4ccc(C)cc4c3s2)c1", "Potency": "20 µM (active)"},
      {"smiles": "COc1cccc(C2C3=C(O)CC(C)(C)CC3=NC(C)=C2C(=O)Nc2nc3ccccc3s2)c1OC", "note": "(configuration not stated)", "Potency": "inactive"},
      {"smiles": "CCOc1ccccc1NC(=O)c1c(NC(=O)Cc2ccc(OC)cc2)sc2c1CCC2", "Potency": "25.1 µM (active)"},
      {"smiles": "Cc1cccc(N2CCN(C(=O)c3cc4c(=O)n(C)c5ccccc5c4n3C)CC2C)c1", "note": "(configuration not stated)", "Potency": "39.8 µM (active)"},
      {"smiles": "O=C(CCl)c1ccc(Cc2ncc(C(F)(F)F)cc2Cl)s1", "Potency": "39.8 µM (active)"},
      {"smiles": "CC(=O)Nc1ccc(S(=O)(=O)Nc2nc(C)cc(-n3nc(C)cc3C)n2)cc1", "Potency": "inactive"},
      {"smiles": "CCOC(=O)c1c(CC(C)C)csc1NC=C1C(=O)CCCC1=O", "Potency": "39.8 µM (active)"},
      {"smiles": "COc1ccc(OC)c(NC(=O)COC(=O)c2ccc(OC)c(S(=O)(=O)N3CCOCC3)c2)c1", "Potency": "inactive"},
      {"smiles": "COc1ccc(-n2nc3c(N4CCCC(C(=O)NCCc5ccccc5C)C4)nnc(C)c3c2C)cc1", "note": "(configuration not stated)", "Potency": "20 µM (active)"},
      {"smiles": "CC1CCCCN1CCCNC(=O)c1[nH]c2ccccc2c1Sc1ccc(Cl)cc1", "note": "(configuration not stated)", "Potency": "39.8 µM (active)"},
      {"smiles": "O=C1NC[C@@H](c2ccccc2)OC(=O)[C@@H](Cc2ccc(F)cc2)CC/C=C/C[C@H]1CC(=O)N(CCO)Cc1ccccc1", "Potency": "28.2 µM (active)"},
      {"smiles": "COc1ccc(-c2cc(C(=O)Nc3ccc(S(=O)(=O)Nc4onc(C)c4C)cc3)c3ccccc3n2)cc1", "Potency": "inactive"},
      {"smiles": "O=C(Nc1ccc(Cl)cc1)Nc1cccc2nsnc12", "Potency": "inactive"},
      {"smiles": "O=C(Cc1csc(N2CCOCC2)n1)N/N=C/c1ccccc1C(=O)O", "Potency": "inactive"},
      {"smiles": "O=c1cc(-c2ccccc2)c2cc(Cl)c3c(c2o1)CN(Cc1ccccc1)CO3", "Potency": "inactive"},
      {"smiles": "CN(C)C(=S)N=Nc1[nH]c2ccccc2c1O", "Potency": "1.12 µM (active)"},
      {"smiles": "CNC(=O)OCc1nc(SSC(C)(C)C)n(C)c1COC(=O)NC", "Potency": "23.8 µM (active)"},
      {"smiles": "Cc1cc(Br)ccc1-n1nc(C)c(/C=N/c2cccc3nsnc23)c1O", "Potency": "inactive"},
      {"smiles": "COc1ccc(OC)c(Nc2cc(C(=O)NCc3ccccc3)c3ccccc3n2)c1", "Potency": "inactive"},
      {"smiles": "O=C(NNC(=O)c1cc(-c2ccc(Br)cc2)nc2ccccc12)c1csc(N2CCOCC2)n1", "Potency": "inactive"},
      {"smiles": "CC(=O)Nc1ccc(-c2ccnc(-c3ccc(NC(C)=O)cc3)n2)cc1", "Potency": "inactive"},
      {"smiles": "CCc1ccc(C2c3c(-c4cc(C)ccc4O)n[nH]c3C(=O)N2Cc2cccnc2)cc1", "note": "(configuration not stated)", "Potency": "39.8 µM (active)"},
      {"smiles": "Cc1ccc(S(=O)(=O)/N=C2\\C=C(Nc3cccc(C(=O)O)c3)C(=O)c3ccccc32)c(C)c1", "Potency": "28.2 µM (active)"},
      {"smiles": "Cc1ccc2c(c1)-c1c(cnn1CC(=O)N(Cc1ccco1)C1CCCCC1)CO2", "Potency": "37.7 µM (active)"},
      {"smiles": "COc1ccc(S(=O)(=O)N2CCOCC2)cc1NC(=O)COc1cccnc1[N+](=O)[O-]", "Potency": "inactive"},
      {"smiles": "CC(C)NC(=O)COCc1cc(-c2ccc3c(c2)OCO3)on1", "Potency": "inactive"},
      {"smiles": "CSCCC(NC(=O)COc1ccccc1)C(=O)N1CCCCCC1", "note": "(configuration not stated)", "Potency": "inactive"},
      {"smiles": "COc1ccc(Cl)cc1CNCCCSc1ncccn1", "Potency": "inactive"},
      {"smiles": "CCN1CCSc2ccc(C(=O)NCc3ccccc3F)cc21", "Potency": "inactive"},
      {"smiles": "CC(NC(=O)OC(C)(C)C)C(=O)NC(CCC(=O)OCc1ccccc1)C(N)=O", "note": "(configuration not stated)", "Potency": "inactive"},
      {"smiles": "Cc1ccc(S(=O)(=O)N2CCN(C(=O)c3cc(C4CC4)nc4c3cnn4C(C)C)CC2)cc1", "Potency": "inactive"},
      {"smiles": "CN(C)CCNc1ncnc2c1sc1nc(-c3ccccc3)c3c(c12)CCCC3", "Potency": "25.1 µM (active)"},
      {"smiles": "O=C(Nc1ccc(S(=O)(=O)N2CCCC2)cc1)c1ccc([N+](=O)[O-])o1", "Potency": "37.7 µM (active)"},
      {"smiles": "C#CCOc1ccc(C2C(C#N)=C(N)Oc3cc(O)ccc32)cc1", "note": "(configuration not stated)", "Potency": "inactive"},
      {"smiles": "Cc1cc(=O)oc2c3c(ccc12)OCN(Cc1ccc(Cl)cc1)C3", "Potency": "inactive"},
      {"smiles": "COc1ccc(C2CC(c3ccccc3)=NN2c2ccc(C(N)=O)cc2)cc1", "note": "(configuration not stated)", "Potency": "inactive"},
      {"smiles": "Cc1cc(Nc2cccc(Cl)c2)nc2ccc(NC(=O)c3cncc(Br)c3)cc12", "Potency": "inactive"},
      {"smiles": "COc1cccc(NC(=O)C2CCOC2=O)c1", "note": "(configuration not stated)", "Potency": "inactive"},
      {"smiles": "OCCCc1nc2n(n1)C(c1ccccc1)C=C(c1ccccc1)N2", "note": "(configuration not stated)", "Potency": "inactive"},
      {"smiles": "Cc1cc(Cl)ccc1OCC(=O)OCC(=O)Nc1cccnc1Cl", "Potency": "inactive"},
      {"smiles": "O=[N+]([O-])c1ccc(/C=N/n2cnc3ccccc32)s1", "Potency": "22.4 µM (active)"},
      {"smiles": "CC(=O)c1ccc(OCc2cc(C(=O)N3CCC(c4ccncc4)CC3)no2)cc1", "Potency": "inactive"},
      {"smiles": "O=C(O)COc1ccccc1/C=N/Nc1ccc(S(=O)(=O)Nc2ccc(Cl)cc2)cc1[N+](=O)[O-]", "Potency": "inactive"},
      {"smiles": "COCc1cc(C)nc2sc(C(=O)Nc3ccccc3Br)c(N)c12", "Potency": "inactive"},
      {"smiles": "Cc1nn(-c2ccccc2)c(Cl)c1C(=O)NNC(=O)c1ccncc1", "Potency": "inactive"},
      {"smiles": "COC(=O)c1ccc(NS(=O)(=O)c2ccc3c(c2)n(C)c(=O)n3C)cc1", "Potency": "inactive"},
      {"smiles": "COC(=O)[C@@H]1CCCN1C(=O)c1cnn(-c2ncc3c(n2)-c2ccccc2CCC3)c1C1CC1", "Potency": "inactive"},
      {"smiles": "CCCCOc1ccc(Br)cc1/C(C)=N/NC1=NCCN1", "Potency": "22.4 µM (active)"},
      {"smiles": "COc1ccc2[nH]c(CN3CCN(CCC(C)C)C(CCO)C3)c(C)c2c1", "note": "(configuration not stated)", "Potency": "inactive"},
      {"smiles": "COc1ccc2nc(N3CCCC3)c(C#N)cc2c1", "Potency": "inactive"},
      {"smiles": "O=S(=O)(Nc1ccc(C(O)(C(F)(F)F)C(F)(F)F)cc1)c1ccc(Cl)c2nonc12", "Potency": "22.4 µM (active)"},
      {"smiles": "Cc1nc2nc(SCc3ccccc3)nn2c(O)c1CCC(C)C", "Potency": "inactive"},
      {"smiles": "CC(C)Cc1ccc(C(C)C(=O)Nc2ncccn2)cc1", "note": "(configuration not stated)", "Potency": "inactive"},
      {"smiles": "COc1ccc(-c2c(C(F)(F)F)nn3c(O)cc(-c4ccccc4)nc23)cc1", "Potency": "inactive"},
      {"smiles": "Clc1cccc(N2CCN(c3ncnc4c3nc3n4CCCCC3)CC2)c1", "Potency": "14.1 µM (active)"},
      {"smiles": "CC12CCC(C1)C(C)(C)C2NS(=O)(=O)c1ccc(F)cc1", "note": "(configuration not stated)", "Potency": "inactive"}
    ]}
  ]
}
